The sample as a whole holds a higher share of hits than the screen did.
CHX counter = counter-screen for Shiga toxin inhibitors: cycloheximide protein synthesis inhibition. max response, %. 12% of 300,000 active. AID 2314. cell reporter, cycloheximide protein synthesis inhibition counterscreen; in the data active = max response mostly above about 13%, no sharp cut-off; inactive = mostly below about 14%; also: read at 38.3 µM for the half of the compounds with a filed dose; 0% is about no effect
Shiga toxin inh = blocks Shiga toxin action in Vero cells | Vero cells, Shiga toxin protein synthesis inhibition reporter | inhibition, % at 38.7 µM | 9.2% of 290,000 active; in the data active = inhibition mostly above about 28%, no sharp cut-off; inactive = mostly below about 43%; also: 0% is about no effect
Sm TGR inh = inhibitors of Schistosoma mansoni thioredoxin glutathione reductase; purified TGR, DTNB reduction, TNB absorbance 405 nm; Potency, µM (top dose mostly 114 µM), inactives show at the highest dose activity change, negative = inhibition, most hits filed as inhibitors; 3% of 360,000 active; AID 485364; also: potency is read from the fitted curve at half-maximal effect; % is scaled to controls: 0 for no effect and ±100 for the full control effect; nearly all actives have a fitted effect of over 60% in size
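First, TGR (20 nM dispensed) and NADPH were mixed with compound. Second, a 15 min room-temperature incubation followed. Third, further NADPH and then DTNB were added to start the reaction. Finally, TNB absorbance was monitored kinetically.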
LmPK inh = inhibitors of Leishmania mexicana pyruvate kinase | Q27686 | purified LmPK, Kinase-Glo ATP luminescence, 1 h | Potency, µM (series often up to 57.5 µM), without a hit: at the top dose activity change, negative = inhibition, usual class: inhibitors | 0.37% of 290,000 active | AID 1721; also: potency is read from the fitted curve at half-maximal effect; % is scaled to controls: 0 for no effect and ±100 for the full control effect
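qHTS format; LmPK 0.1 nM; substrates PEP 0.5 mM and ADP 0.1 mM. One-hour room-temperature incubation, then coupled luciferase luminescence; 0.5 nM enzyme wells mark activation.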
TbPYK inhibitor = blocks Trypanosoma brucei pyruvate kinase; Q57TT1; TbPYK enzyme, Kinase-Glo Plus ATP luminescence, 45 min; Potency, µM (highest dose often 76.8 µM), inactives show at the highest dose activity, negative = inhibition, most hits filed as inhibitors; 0.12% of 410,000 active; AID 624173; also: potency is read from the fitted curve at half-maximal effect; % is scaled to controls: 0 for no effect and ±100 for the full control effect; nearly all actives have a fitted effect of over 50% in size
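Enzyme and substrate buffer are dispensed first and compound is pin-transferred. ADP at 130 uM final then starts the reaction, which runs 45 min at room temperature. Detection reagent is added for 10 min before luminescence is imaged.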
Giardia FBPA inh-1 = blocks Giardia fructose-bisphosphate aldolase activity. purified Giardia FBPA. AID 2451. 0.71% of 290,000 active. A8B2U2. Potency, µM (series often up to 59.6 µM), inactives show at the highest dose activity, negative = inhibition, usual class: inhibitors; also: potency is read from the fitted curve at half-maximal effect; % is scaled to controls: 0 for no effect and ±100 for the full control effect; nearly all actives have a fitted effect of over 55% in size
Target sequence (A8B2U2 whole entry, looked up): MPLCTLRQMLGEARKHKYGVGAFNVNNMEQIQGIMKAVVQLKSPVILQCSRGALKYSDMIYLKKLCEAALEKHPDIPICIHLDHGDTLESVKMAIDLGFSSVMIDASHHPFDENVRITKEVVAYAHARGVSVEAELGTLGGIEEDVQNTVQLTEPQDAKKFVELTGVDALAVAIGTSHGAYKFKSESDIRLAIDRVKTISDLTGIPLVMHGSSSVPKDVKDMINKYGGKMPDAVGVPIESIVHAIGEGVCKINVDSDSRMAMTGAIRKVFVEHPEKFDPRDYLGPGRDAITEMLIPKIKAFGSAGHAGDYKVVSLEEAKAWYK
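Giardia FBPA (40 nM reagent) was preincubated 10 min at RT with compound (up to 57.5 uM final), then substrate plus GAPDH/TPI/NAD/arsenate coupling system with diaphorase/resazurin was added; resorufin fluorescence (525/598 nm) was read after 20 min.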
Giardia growth = blocks growth of Giardia lamblia trophozoites; shares compounds with Giardia FBPA inh-1; Giardia lamblia trophozoite growth inhibition; Potency, µM (doses to about 57.5 µM), for the others: at the top dose activity change, negative = inhibition, usual class: inhibitors; 5% of 1,500 active; AID 2785;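 also: potency is read from the fitted curve at half-maximal effect; trophozoites exposed to compound for 48 h at 37 °C; % is scaled to controls: 0 for no effect and ±100 for the full control effect; nearly all actives have a fitted effect of over 70% in size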
Mammal cell tox = mammalian cytotoxicity of Giardia aldolase inhibitor hits. shares compounds with Giardia FBPA inh-1. 4% of 1,500 active. Potency, µM (titrated, usually from 57.5 µM), for inactives: at the top dose viability change, negative = toxicity, usual class: inhibitors. mammalian cell viability counter-screen, qHTS. AID 2786;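 also: Chinese hamster ovary cells used as mammalian cytotoxicity surrogate; viability measured as cellular ATP by luminescence; potency is read from the fitted curve at half-maximal effect; compound exposure lasted 48 h before reading; % is scaled to controls: 0 for no effect and ±100 for the full control effect; nearly all actives have a fitted effect of over 60% in size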
Giardia FBPA inh-2 = confirmation of Giardia fructose-bisphosphate aldolase inhibitors | 5% of 1,500 active | purified Giardia aldolase enzyme activity, qHTS | shares compounds with Giardia FBPA inh-1 | Potency, µM (series often up to 57.5 µM), for the others: top-dose activity change, negative = inhibition, usual class: inhibitors; also: potency is read from the fitted curve at half-maximal effect; % is scaled to controls: 0 for no effect and ±100 for the full control effect; nearly all actives have a fitted effect of over 45% in size
Rabbit aldolase = rabbit FBP aldolase inhibition by Giardia aldolase hits; 4% of 1,500 active; AID 2794; Potency, µM (titrated, usually from 57.5 µM), for the others: top-dose activity, negative = inhibition, hits mostly inhibitors; shares compounds with Giardia FBPA inh-1; Rabbit muscle FBPA enzyme inhibition, selectivity counter-screen; also: potency is read from the fitted curve at half-maximal effect; % is scaled to controls: 0 for no effect and ±100 for the full control effect; nearly all actives have a fitted effect of over 60% in size
Target sequence (P00883 whole entry, looked up): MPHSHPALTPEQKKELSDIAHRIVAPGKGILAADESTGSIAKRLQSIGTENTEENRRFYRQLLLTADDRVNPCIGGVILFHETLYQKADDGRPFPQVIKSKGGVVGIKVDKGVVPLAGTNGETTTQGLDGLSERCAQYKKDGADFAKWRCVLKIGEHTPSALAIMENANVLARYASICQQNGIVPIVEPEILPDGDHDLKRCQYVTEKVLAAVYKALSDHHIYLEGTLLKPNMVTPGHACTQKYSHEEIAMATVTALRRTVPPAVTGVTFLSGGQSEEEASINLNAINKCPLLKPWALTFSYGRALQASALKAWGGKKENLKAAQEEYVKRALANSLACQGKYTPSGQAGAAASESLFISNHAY
GAPDH coupling = counter-screen for Giardia aldolase inhibitors: GAPDH coupling enzyme. shares compounds with Giardia FBPA inh-1. GAPDH coupling enzyme counterscreen, biochemical, qHTS. Potency, µM (series often up to 57.5 µM), without a hit: at the top dose activity change, negative = inhibition, actives largely listed as inhibitors. 6% of 1,500 active; also: potency is read from the fitted curve at half-maximal effect; % is scaled to controls: 0 for no effect and ±100 for the full control effect; nearly all actives have a fitted effect of over 55% in size
* marks the source's active call; other numbers are inactive results; ? = inconclusive; · = not tested or not shown; ! = a repeat was not active; [ ] = dose if it differs, or a comment. Unless noted, calls follow the shape of the dose curve; as a rule, active = well fitted curve in the direction sought with a large enough effect; inconclusive = small, poorly fitted or top-dose-only effect, or another doubt; inactive = no such curve, though single readings can be large; an effect the other way counts as inactive or inconclusive.

SMILES | CHX counter | Shiga toxin inh | Sm TGR inh | LmPK inh | TbPYK inhibitor | Giardia FBPA inh-1 | Giardia growth | Mammal cell tox | Giardia FBPA inh-2 | Rabbit aldolase | GAPDH coupling
O=C(NCc1ccccc1Cl)C1CCN(S(=O)(=O)Cc2ccccc2)CC1 | · | · | 1% | · | 2% | · | · | · | · | · | ·
COc1ccc(Br)cc1CNc1ccccc1 | 1 | -6 | 0% | -4% | -3% | 28µM* | ? | -2% | -5% | -6% | 0%
N#C/C(=C\c1ccc(Cl)c([N+](=O)[O-])c1)c1ccccn1 | 12 | -11 | -18% | -14% | -15% | -5% | · | · | · | · | ·
COc1cccc(C(=O)N2CCN(Cc3ccccc3Br)CC2)c1 | -2 | -8 | 1% | 0% | 18% | 16µM* | 0%[10.4 µM] | -5% | -5% | 9% | -13%
COC(=O)Cc1[nH]n(-c2nc3ccccc3s2)c(=O)c1C(C)=Nc1ccc(Cl)cc1 | 39* | 70* | -9% | -22% | -14% | 16µM* | ? | -24% | 3% | 18% | 13%
CCOC(=O)c1cccc(NC(=S)NC(=O)c2cccnc2)c1 | -2 | 11 | 22µM* | 3% | -5% | 10µM* | -12%[38.3 µM] | 3% | -10% | -10% | -2%
COc1cc(OC)c(NC(=O)Nc2cccc(OCc3cc(=O)n4ccccc4n3)c2)cc1Cl | · | · | -9% | · | -7% | · | · | · | · | · | ·
C=CCNC(=S)N1CCN(Cc2ccc3c(c2)OCO3)CC1 | -2 | · | -9% | 2% | 1% | 7.1µM* | -26% | 6% | -8% | 9% | -6%
O=C(CSc1nc2c(sc3ccccc32)c(=O)n1CCO)NCc1ccco1 | -3 | -12 | -3% | 5% | 3% | 3% | · | · | · | · | ·
CCN(CC)CCN1C(=O)C(=O)/C(=C(/O)c2c(C)[nH]c(C(=O)OC)c2C)C1c1ccccc1OC (stereo not drawn) | -3 | -2 | ? | 0% | 9% | -2% | · | · | · | · | ·
CCCCN(CC)Cc1ccc(CNC(=S)Nc2c(C)cc(C)cc2C)o1 | 9 | -8 | ? | -1% | -9% | 13µM* | 26% | -14% | -10% | 2% | 5%
Cc1ccc2c(c1)C1CN(C)CCC1N2C(=S)NC(=O)c1ccc(Br)cc1 (stereo not drawn) | 1 | -4 | -15% | 5% | -13% | 16µM* | 8.9µM* | -8% | -12% | 6% | 7%
COCCNC(=O)c1c(C)oc2nc(C)nc(N3CCOCC3)c12 | · | · | 5% | · | -5% | · | · | · | · | · | ·
O=C(NC1CCCC1)C1c2ccccc2OCC(=O)N1C1CC1 (stereo not drawn) | · | · | · | · | 6% | · | · | · | · | · | ·
O=C(O)c1c2c(nc3ccccc13)/C(=C/c1ccc(O)cc1)CC2 | -5 | -18 | -1% | -11% | 1% | -14% | · | · | · | · | ·
COC/C=C/C1=CC2=CC(=O)C(C)(OC(=O)c3cnc4ccccc4n3)C(=O)C2=CN1CCN1CCOCC1 (stereo not drawn) | -2 | -3 | 14µM* | -5%[11.5 µM] | -9% | 16µM* | -19% | -5% | ? | ? | ?
CSc1nccn1C(=O)c1ccccc1[N+](=O)[O-] | -1 | 17 | ? | 4% | -13% | 28µM* | 11%[10.4 µM] | 9% | -14% | -11% | -10%
O=C(c1ccccc1)N1CCN(Cc2ccccc2C(F)(F)F)CC1 | 5 | 39 | 9% | -3% | -2% | 20µM* | 35% | 3% | 2% | 3% | 13%
Cc1cc(-c2ccco2)c(C#N)c2nc3ccccc3n12 | 18 | 43 | 28µM* | -10% | 1% | 1.3µM* | -19%[38.3 µM] | -29% | ? | ? | ?
Cn1c(=O)c(C(=O)Nc2ncccc2O)c(O)c2ccccc21 | 18 | 58 | 0% | -13% | 3% | 8.9µM* | 7%[10.4 µM] | -5% | ? | ? | -14%
COc1ccc(-n2c(=O)c(-c3cccs3)nc3cnc(Oc4ccccc4)nc32)cc1 | · | · | · | · | 0% | 6% | · | · | · | · | ·
CC(C)C(=O)Nc1nnc(S(=O)(=O)N(C)Cc2ccc(F)cc2)s1 | · | · | 2% | · | -2%[15.4 µM] | · | · | · | · | · | ·
COc1cccc(OC)c1C(=O)Nc1sc2c(c1C(N)=O)CCN(Cc1ccccc1)C2 | 1 | 0 | -15% | 5% | 0% | 13µM* | -54% | -6% | -2% | 15% | -10%
C[C@@H]1CN(S(=O)C(C)(C)C)[C@@H](CCO)/C1=C\CCO (stereo partly drawn) | · | · | · | · | -1% | · | · | · | · | · | ·
Cc1ccc(C(=O)Nc2nc(=O)n(C(=O)CC(C)C)s2)cc1 | 10 | 3 | 3% | 0% | -18% | 6% | · | · | · | · | ·
CCOC(=O)CNc1oc(-c2ccccc2)nc1-c1ccccc1 | · | · | · | · | · | 0% | · | · | · | · | ·
Cc1ccc(S(=O)(=O)N2CCOCC2)cc1NC(=O)CNCc1cccnc1 | -5 | -5 | 8% | -7% | 1% | 16µM* | -8%[10.4 µM] | -1% | -1% | 6% | 7%
S=C(Nc1ccccn1)c1ccccn1 | 42* | 71*! | -18% | ? | ? | 3.2µM* | -9%[38.3 µM] | 13µM* | ? | -29% | ?
